“And” between values parts separate entries of the source, which are not always exact repeats. Equal entries are not always repeated. About 83,000 compounds went through this panel and 20% of them were active in at least one assay; those are over-represented in the sample as a whole.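 Percent growth is the endpoint: 0 to 100 indicates growth inhibition (40 means 60% inhibition), 0 means no net growth, and negative values indicate cell death.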 The source holds several records for some structures; these can differ, active in one and inactive in another. The source made the active and inactive calls.

The first experiment concerns A549/ATCC NSCLC. Kind of experiment: NCI-60 one-dose screen, 48 h (100 = growth as untreated, 0 = no growth, -100 = all killed). The settings on record: 10 µM. The procedure: Growth inhibition of the A549/ATCC human Non-Small Cell Lung tumor cell line is measured as a screen for anti-cancer activity. Cells are grown in 96 well plates and exposed to the test compound for 48 hours. Compounds are tested at a single concentration, which is 10^-5 M for most compounds. The reported endpoint is percent growth (GI% or GIPRCNT), where numbers from 0 - 100% represent growth inhibition, and numbers from -100% - 0 represent cell death. For example, a value of 40 represents 60% growth inhibition. A value of 0 means no net growth occurred over the course of the experiment. A value of -40 indicates 40% of cells at the beginning of the experiment died by the end of the experiment. A value of -100 means all cells are dead at the end of the experiment.
NCI-60 Human Tumor Cell Lines Screen was performed using the standard one-dose NCI protocol, which is described in more detail at https://dtp.cancer.gov/discovery_development/nci-60/default.htm.
Compounds with GIPRCNT values below 10 were considered active. Activity score was based on GIPRCNT using the following formula: […]
Score is 0 for GIPRCNT values of 100 or above, 50 for GIPRCNT values of 0, and 100 for GIPRCNT values of -100.
Turning to `CC#C[C@]1(O)CC[C@H]2[C@@H]3CCC4=CC(=O)CCC4=C3[C@@H](c3ccc4c(c3)OCO4)C[C@@]21C`, the growth is 66.7% (inactive).
Same read-out and setting: in the case of `CC1(C)OB(c2ccc(Cn3cc(F)c(=O)[nH]c3=O)cc2)OC1(C)C` it was 98.9% (inactive); in that of `Cc1[nH]c(-c2nc3ccccc3[nH]2)c(C)c1C(=O)NC(C)C1CCCCC1` (stereo not given), 90.5% (inactive).

Still in this experiment, the particulars now being: 10 µM unless noted.
Take `O=[N+]([O-])c1ccccc1/C=N\Nc1ccccc1`: the growth was 81.4% (inactive) and 81.6% (inactive).
With `OCc1ccccn1`, the growth was 102% (inactive).
The same measure, in the same setting: in the case of `COC(=O)c1nc(N)nc(C(=O)OC)c1C(=O)c1ccc(OC)cc1` it was 102% (inactive) and 53.6% (inactive); in that of `CC(C)(C)c1ccc(O)c(CNC2CCCCC2)c1`, 99.2% (inactive) and 84.7% (inactive).
With `O=C1OC(Oc2ccc(Br)cc2)(c2ccccc2)c2ccccc21` (stereo not given), the growth was 82.6% (inactive) and 88% (inactive).
As to `Cc1ccc(NCSc2ccc(Cl)cc2)cc1`, the growth is 62% (inactive) and 63.7% (inactive).
Take `CCCCCCCCCCCCCCCc1cc(O)ccc1N`: the growth was 89.3% (inactive) and 99.8% (inactive).
The same measure, in the same setting: in the case of `OCCN1CCN(CCO)CC1` it was 89.5% (inactive) and 73% (inactive) and 115% (inactive); in that of `Cc1cc(O)c2c(c1)C(=O)c1cc(O)cc(O)c1C2=O`, 77.5% (inactive) and 81.1% (inactive); in that of `CC(C)N=c1cc2n(-c3ccc(Cl)cc3)c3ccccc3nc-2cc1Nc1ccc(Cl)cc1`, 20.2% (inactive) and 43.3% (inactive) and 16.1% (inactive).
As for `Cc1ccc(S(=O)(=O)Nc2nc3ccccc3nc2Nc2ccc3nsnc3c2)cc1`, the growth is 31% (inactive) and 38.4% (inactive).
In the case of `COC(=O)/C=C/c1cc(O)c2c(c1)C(C(=O)OC)C(c1ccc(O)c(O)c1)O2` (stereo not given), the growth is 31.5% (inactive) and 20.3% (inactive).
Same read-out and setting: in the case of `C[N+](C)(C)CN1C(=O)c2ccccc2C1=O` it was 99.8% (inactive); in that of `CC1=C(/C=C/C(C)=C/C=C/C(C)=C/C=N/NC(=S)NC(=S)N/N=C/C=C(C)/C=C/C=C(C)/C=C/C2=C(C)CCCC2(C)C)C(C)(C)CCC1`, 17.3% (inactive) and 3.05% (active); in that of `COc1cc(Nc2nc3ccccc3nc2NS(=O)(=O)c2ccc(NC(=O)c3ccc(C)c(OC)c3)cc2)cc(OC)c1`, 50.2% (inactive) and -9.71% (active).
The same measure, in the same setting: in the case of `Cc1cccc(/C=C\C(=O)c2ccc(Cl)cc2)c1` it was 88.8% (inactive) and 85.8% (inactive); in that of `CC(C)(O)Cn1cc(-c2ccc3nc(OC4CC4)ccc3c2)c2c(N)ncnc21`, 75.3% (inactive) and 51.3% (inactive).
Same read-out and setting: the value for `O=c1c2ccccc2nc2n1Cc1nc3ccccc3c(=O)n1C2` was 102% (inactive) and 100% (inactive).
Consider `Fc1ccccc1Nc1n[nH]c(=S)s1`, for which the growth is 101% (inactive).
Same read-out and setting: in the case of `CCN(CC)C(=S)SSC(=S)N(CC)CC` it was 85.5% (inactive); in that of `Nc1ncnc2c1ncn2C1CC(O)C(CO)O1` (stereo not given), 101% (inactive).
The same measure, in the same setting: in the case of `c1ccc2cc(C[n+]3ccn(Cc4ccc5ccccc5n4)c3)ccc2c1` it was 37.3% (inactive) and 59.3% (inactive).
Same read-out and setting: in the case of `C1CCCCNCCC1` it was 105% (inactive).
As to `CCN(CC)CCC(CNc1c2ccc([N+](=O)[O-])cc2nc2cc(OC)c(OC)cc12)c1ccccc1` (stereo not given), the growth was -6.05% (active) and -93.9% (active).
As for `Cc1ncsc1CCO`, the growth is 96.2% (inactive) and 92.5% (inactive).
On to `O=C(/C=C\c1ccnc2ccccc12)c1ccc([N+](=O)[O-])cc1`, for which the growth is 91.5% (inactive) and 78.3% (inactive).
Still for that read-out and setting: the value for `O=C(CCc1ccc(O)cc1)N/N=C/c1cc(Br)ccc1O` was 47.6% (inactive).
On the same count and under the same terms, in the case of `Nc1nc(SC/C=C/CCl)c2[nH]cnc2n1` it was 95.4% (inactive) and 103% (inactive).
On the same count and under the same terms, in the case of `O=C(O)CCCCc1ccc([N+](=O)[O-])cc1` it was 97.6% (inactive) and 102% (inactive); in that of `Nc1cc2c(cc1N)-c1ccccc1C2`, 90.9% (inactive) and 90.4% (inactive).
In the case of `CCOc1ccc2nc3cc(N)ccc3c(N)c2c1`, the growth is 77.6% (inactive) and 77.2% (inactive).
`Cc1cccc(/C=C\C(=O)c2ccccc2)c1`: the growth was 87.7% (inactive) and 92.8% (inactive).
Consider `CCN(CC)CCOc1ccc(/C=N/Nc2nc3c([nH]2)c(=O)n(C)c(=O)n3C)cc1`, for which the growth is 104% (inactive) and 110% (inactive).
For `CN1C(=O)C(N=Nc2ccc([N+](=O)[O-])cc2)SC1=S` (stereo not given), the growth is 71% (inactive) and 76.3% (inactive).

The experiment is the same for the next values; noted with them: 50 µM.
As to `CC1(C)OB(c2ccc(Cn3cc(F)c(=O)[nH]c3=O)cc2)OC1(C)C`, the growth was 75.8% (inactive).

The experiment is the same for the next values; noted with them: 100 µM.
As for `CC#C[C@]1(O)CC[C@H]2[C@@H]3CCC4=CC(=O)CCC4=C3[C@@H](c3ccc4c(c3)OCO4)C[C@@]21C`, the growth is -19.7% (active).
On the same count and under the same terms, in the case of `Cc1[nH]c(-c2nc3ccccc3[nH]2)c(C)c1C(=O)NC(C)C1CCCCC1` (stereo not given) it was -40.2% (active).

The record behind these values is PubChem BioAssay (NCI).
